Results filed as inconclusive are left out. The source made the active and inactive calls. Unless noted, calls follow the shape of the full dose curve.
Assays:
[1] = Cell Viability - BJ (AID 421); conditions: BJ fibroblast viability, qHTS;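 also: potency is read from the fitted curve at half-maximal effect; cells exposed to compound for 40 hours at 37 °C before readout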
In short: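 Cytotoxicity in human BJ foreskin fibroblasts is scored as loss of cellular ATP after a 40-hour exposure, measured by luciferase luminescence. Controls are DMSO and 100 uM tamoxifen.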

[2] = Cell Viability - Jurkat (AID 426;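 active = dose-dependent loss of cell ATP signal giving a full or clear fitted curve, ranked by lower potency value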;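 also: potency is read from the fitted curve at half-maximal effect; cells exposed to compound for 40 hours at 37 °C before ATP read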); conditions: qHTS
In short: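 Seed 5000 Jurkat E6-1 cells/well; add compound; incubate 40 hr at 37 °C; add CellTiter-Glo; wait 20 min at room temperature; read luminescence. Fit concentration-response with Hill equation for AC50.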

[3] = Cell Viability - Hek293 (AID 427;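 active = compounds whose dose-response curve shows a full or clear partial loss of cell viability, called from curve shape rather than a numeric limit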;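 also: potency is read from the fitted curve at half-maximal effect; cells exposed to compound for 40 hours at 37 °C before reading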); conditions: qHTS
In short: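 qHTS, human embryonic kidney (adenovirus-transformed) cells; 40 hr cpd, 37 °C; CellTiter-Glo ATP luminescence. Norm: DMSO = 0, 100 uM tamoxifen = 100% inhibition. Hill-fit AC50.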

[4] = Cell Viability - HepG2 (AID 433); conditions: qHTS;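 also: potency is read from the fitted curve at half-maximal effect; cells exposed to compound for 40 hours; potency for ATP loss meaning cytotoxicity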
In short: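 HepG2 cells, 1500 per well, treated 40 hr at 37 °C in complete medium; viability from intracellular ATP by CellTiter-Glo luminescence. Normalized to DMSO and 100 uM tamoxifen; AC50 from Hill fit of qHTS concentration-response.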

[5] = Cell Viability - MRC5 (AID 434); conditions: MRC5 lung fibroblast viability, qHTS;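 also: potency is read from the fitted curve at half-maximal effect; cells exposed to compound for 40 hours at 37 °C; potency reflects cytotoxicity seen as loss of intracellular ATP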
In short: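 qHTS cytotoxicity in human lung fibroblast MRC5 cells; 40 hr treatment, 37 °C; cellular ATP by luciferase luminescence; DMSO = 0%, 100 uM tamoxifen = 100% inhibition; Hill-fit AC50.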

[6] = Cell Viability - SK-N-SH (AID 435); conditions: SK-N-SH neuroblastoma cell viability qHTS;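 also: potency is read from the fitted curve at half-maximal effect; compound exposure lasted 40 h at 37 °C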
In short: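 SK-N-SH neuroblastoma cells (1500/well) treated 40 h at 37 °C in complete medium; viability read as cellular ATP by CellTiter-Glo luminescence. Normalized to DMSO and 100 uM tamoxifen; AC50 from Hill fits of qHTS concentration-response.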

[7] = biological target: Mitogen-activated protein kinase 10 (Mus musculus) (UniProt Q61831); test: JNK3 AlphaScreen Assay (AID 530; active = well fitted curve in either direction with a large enough effect, not every such curve was filed as active;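 also: kinase came from lysate of stimulated human HepG2 cells; signal reports phosphorylation of biotinylated GST-cJun 1-79 at Ser73 with 10 µM ATP; % is scaled to controls: 0 for no effect and ±100 for the full control effect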); conditions: JNK3 lysate, c-Jun phosphorylation; series mostly up to 57.1 µM
In short: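 Room-temperature AlphaScreen kinase assay; pre-activated HepG2 lysate as JNK3 source, biotin-GST-cJun(1-79) substrate, 10 uM ATP, compound 15 min preincubation.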

[8] = Cell Viability - N2a (AID 540; active = well fitted curve in the direction sought with a large enough effect; an effect the other way counts as inactive or inconclusive;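 also: cells exposed to compound for 40 h at 37 °C; plate controls were DMSO alone for no effect and tamoxifen control for full effect; nearly all actives have a fitted effect of over 45% in size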); conditions: N2a mouse neuroblastoma cell viability; activity change, negative = cytotoxicity: at 92.2 µM (top of the series)
In short: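 First, 1500 N2a cells per well incubate 5 hr at 37 °C; next, compounds are added and incubated 40 hr at 37 °C; finally CellTiter-Glo is added and luminescence read after 20 min, with AC50 derived by Hill modeling.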

[9] = Cell Viability - HUV-EC-C (AID 542; active = well fitted curve in the direction sought with a large enough effect; an effect the other way counts as inactive or inconclusive;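 also: cells exposed to compound for 40 hours; % is scaled to controls: 0 for no effect and ±100 for the full control effect; nearly all actives have a fitted effect of over 35% in size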); conditions: HUV-EC-C endothelial cell viability, qHTS; series mostly up to 92.2 µM
In short: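 Decrease in cellular ATP, quantified by luciferase luminescence, reflects toxicity in normal human vascular endothelial HUV-EC-C cells given compound for 40 hr in complete culture medium. Values are AC50s from concentration-response curves.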

[10] = Cell Viability - NIH 3T3 (AID 541; active = well fitted curve in the direction sought with a large enough effect; an effect the other way counts as inactive or inconclusive;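 also: cells exposed to compound for 40 hours; plate controls were DMSO alone for no effect and tamoxifen positive control for full effect; nearly all actives have a fitted effect of over 25% in size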); conditions: NIH 3T3 cell viability, qHTS; activity change, negative = cytotoxicity: at 92.2 µM (top of the series)
In short: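 AC50 values reflect concentration-dependent loss of intracellular ATP in NIH 3T3 cells after 40 hr treatment in complete culture medium, quantified by luciferase-based luminescence.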

c1ccc2[nH]cnc2c1
inactive: Potency [1] > 92 µM | Potency [2] > 92 µM | Potency [3] > 92 µM | Potency [4] > 92 µM | Potency [5] > 92 µM | Potency [6] > 92 µM | outcome [7] | activity change, negative = cytotoxicity [8] -1.37% | Potency [9]

COCCOC(=O)c1ccccc1C(=O)OCCOC
inactive: Potency [1] > 92 µM | Potency [2] > 92 µM | Potency [3] > 92 µM | Potency [4] > 92 µM | Potency [5] > 92 µM | Potency [6] > 92 µM | activity change, negative = cytotoxicity [8] 4.24% | Potency [10] | Potency [9]

c1ccc(Nc2ccccc2)cc1
inactive: Potency [1] > 92 µM | Potency [2] > 92 µM | Potency [3] > 92 µM | Potency [4] > 92 µM | Potency [5] > 92 µM | Potency [6] > 92 µM | outcome [7] | activity change, negative = cytotoxicity [8] -5.87% | Potency [9]

O=C(Cl)c1ccccc1[N+](=O)[O-]
inactive: Potency [1] > 92 µM | Potency [2] > 92 µM | Potency [3] > 92 µM | Potency [4] > 92 µM | Potency [5] > 92 µM | Potency [6] > 92 µM | outcome [7] | activity change, negative = cytotoxicity [8] 0.882% | Potency [9]

Cc1ccccc1C#N
inactive: Potency [1] > 92 µM | Potency [2] > 92 µM | Potency [3] > 92 µM | Potency [4] > 92 µM | Potency [5] > 92 µM | Potency [6] > 92 µM | outcome [7] | activity change, negative = cytotoxicity [8] -9.75% | Potency [9]

Nc1cccc([N+](=O)[O-])c1
inactive: Potency [1] > 92 µM | Potency [2] > 92 µM | Potency [3] > 92 µM | Potency [4] > 92 µM | Potency [5] > 92 µM | Potency [6] > 92 µM | outcome [7] | activity change, negative = cytotoxicity [8] -10.1% | Potency [9]

CC(C=O)Cc1ccc(C(C)(C)C)cc1 (configuration not stated)
inactive: Potency [1] > 92 µM | Potency [2] > 92 µM | Potency [3] > 92 µM | Potency [4] > 92 µM | Potency [5] > 92 µM | Potency [6] > 92 µM | outcome [7] | activity change, negative = cytotoxicity [8] -7.79% | Potency [9]

Nc1cccc(S(=O)(=O)O)c1
inactive: Potency [1] > 92 µM | Potency [2] > 92 µM | Potency [3] > 92 µM | Potency [4] > 92 µM | Potency [5] > 92 µM | Potency [6] > 92 µM | outcome [7] | activity change, negative = cytotoxicity [8] -6.89% | Potency [9]

CC(=O)c1cccc([N+](=O)[O-])c1
inactive: Potency [1] > 92 µM | Potency [2] > 92 µM | Potency [3] > 92 µM | Potency [4] > 92 µM | Potency [5] > 92 µM | Potency [6] > 92 µM | activity change, negative = cytotoxicity [8] 0.298% | Potency [10] | Potency [9]

CC(C)C=O
inactive: Potency [1] > 92 µM | Potency [2] > 92 µM | Potency [3] > 92 µM | Potency [4] > 92 µM | Potency [5] > 92 µM | Potency [6] > 92 µM | outcome [7] | activity change, negative = cytotoxicity [8] -13.8% | Potency [9]

O=C(O)c1cc(Cl)cc(Cl)c1
inactive: Potency [1] > 92 µM | Potency [2] > 92 µM | Potency [3] > 92 µM | Potency [4] > 92 µM | Potency [5] > 92 µM | Potency [6] > 92 µM | activity change, negative = cytotoxicity [8] -1.73% | Potency [10] | Potency [9]

CC(=O)Nc1cccc(N)c1
inactive: Potency [1] > 92 µM | Potency [2] > 92 µM | Potency [3] > 92 µM | Potency [4] > 92 µM | Potency [5] > 92 µM | Potency [6] > 92 µM | activity change, negative = cytotoxicity [8] 5.61% | Potency [10] | Potency [9]

OC1CCCC1
inactive: Potency [1] > 92 µM | Potency [2] > 92 µM | Potency [3] > 92 µM | Potency [4] > 92 µM | Potency [5] > 92 µM | Potency [6] > 92 µM | outcome [7] | activity change, negative = cytotoxicity [8] -9.14% | Potency [9]

NC(=O)/N=N/C(N)=O
inactive: Potency [1] > 92 µM | Potency [2] > 92 µM | Potency [3] > 92 µM | Potency [4] > 92 µM | Potency [5] > 92 µM | Potency [6] > 92 µM | outcome [7] | activity change, negative = cytotoxicity [8] 10.3% | Potency [9]

C/C(C=O)=C/c1ccccc1
inactive: Potency [1] > 92 µM | Potency [2] > 92 µM | Potency [3] > 92 µM | Potency [4] > 92 µM | Potency [5] > 92 µM | Potency [6] > 92 µM | activity change, negative = cytotoxicity [8] -1.48% | Potency [10] | Potency [9]

C=CCCCCCC
inactive: Potency [1] > 92 µM | Potency [2] > 92 µM | Potency [3] > 92 µM | Potency [4] > 92 µM | Potency [5] > 92 µM | Potency [6] > 92 µM | outcome [7] | activity change, negative = cytotoxicity [8] 6.33% | Potency [9]

C=Cc1ccccn1
inactive: Potency [1] > 92 µM | Potency [2] > 92 µM | Potency [3] > 92 µM | Potency [4] > 92 µM | Potency [5] > 92 µM | Potency [6] > 92 µM | activity change, negative = cytotoxicity [8] 5.72% | Potency [10] | Potency [9]

CNc1ccc([N+](=O)[O-])cc1
inactive: Potency [1] > 92 µM | Potency [2] > 92 µM | Potency [3] > 92 µM | Potency [4] > 92 µM | Potency [5] > 92 µM | Potency [6] > 92 µM | outcome [7] | activity change, negative = cytotoxicity [8] -12.7% | Potency [9]

Source: PubChem BioAssay (NCATS)
